Screening results from PubChem.
In the library only some 6.8% were active in any assay of this set; here they are far more common.
C diff growth: C. difficile growth inhibition; Clostridium difficile clinical isolate growth, OD600, 24 h; stronger effect = lower value; growth activity, negative = inhibition, % at 16 µg/mL (by protocol); 86,000 compounds, 0.25% hits; AID 1259249;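 active = mean growth activity at or below -80% and every replicate also at or below -80%; inconclusive = mean at or below -80% but some replicate above -80%; inactive = mean growth activity above -80%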;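 note: 0% = DMSO wells and -100% = levofloxacin 16 µg/mL wells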
Pf Dd2 growth: inhibitors of Plasmodium falciparum Dd2 growth | AID 1159554 | activity change, % at 10 µM | 94,000 compounds, 2.3% hits | P. falciparum Dd2 growth, SYBR Green, 72 h; stronger effect = lower value; in the data active = activity change below about -80%; inconclusive = no clear call, values can overlap the other calls
T cruzi growth-1: inhibitors of T. cruzi proliferation; T. cruzi beta-gal in NIH3T3, GalScreen luminescence, 90 h; inhibition, % at 8.34 µM; AID 624255; 77,000 compounds, 5.9% hits;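 active = mean inhibition above about 93%, with at least 55% of replicates each passing it, limit read from the data, passing the limit was not always enough; inconclusive = only one of those two conditions holds; inactive = neither condition holds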
T cruzi growth-2: Trypanosoma cruzi proliferation inhibition | shares compounds with T cruzi growth-1 | T. cruzi beta-gal in NIH3T3, GalScreen luminescence, 90 h | inhibition, % at 8.35 µM | 5,600 compounds, 72% hits;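 active = mean replicate inhibition above about 95% and at least 55% of replicates individually reaching it, limit read from the data; inconclusive = only one of the two criteria is met; inactive = neither criterion is met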
T cruzi growth-3: inhibitors of T. cruzi proliferation; shares compounds with T cruzi growth-1; T. cruzi beta-gal in NIH3T3, GalScreen luminescence, 90 h; inhibition, % at 2.09 µM; 5,600 compounds, 21% hits; AID 651740;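 active = mean inhibition above about 95%, with at least 55% of replicates also reaching it, limit read from the data; inconclusive = meets just one of the two conditions; inactive = meets neither condition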;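 note: plate controls were neutral control median for no effect and positive control median for full effect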
NIH3T3 tox: kills mouse NIH/3T3 fibroblasts | NIH/3T3 viability, CellTiter-Glo ATP luminescence, 90 h | AID 651742 | cytotoxicity (signal decrease), % at 8.35 µM | 5,600 compounds, 14% hits | shares compounds with T cruzi growth-1;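 active = mean signal decrease across replicates above about 35% based on untreated-well scatter, with enough replicates individually passing, limit read from the data; inconclusive = no rule stated though some were filed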;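 note: 0% = median of neutral control wells and 100% = median of positive control wells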
NIH3T3 tox 2: NIH/3T3 (mouse) viability loss. shares compounds with T cruzi growth-1. NIH/3T3 viability, CellTiter-Glo ATP luminescence, 90 h. inhibition, % at 24.9 µM. 5,600 compounds, 56% hits. AID 651744;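 active = mean loss of cell viability signal at or above a set limit, and enough replicates individually reaching it; inconclusive = meets only the mean limit or only the replicate share; inactive = meets neither condition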;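 note: 0% = median of neutral control wells and 100% = median of positive control wells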
Starred values were filed as active, the others as inactive; u = inconclusive; x = no result given.

SMILES	C diff growth	Pf Dd2 growth	T cruzi growth-1	T cruzi growth-2	T cruzi growth-3	NIH3T3 tox	NIH3T3 tox 2
C[C@H]1CN([C@@H](C)CO)S(=O)(=O)c2ccc(C#CC3CCCCC3)cc2O[C@H]1CN(C)C	21	-80	37	x	x	x	x
C[C@@H]1CCCCO[C@H](CN(C)Cc2ccc3c(c2)OCO3)[C@H](C)CN([C@@H](C)CO)C(=O)c2cc(NC(=O)Nc3ccccc3)ccc2O1	5	u	16	x	x	x	x
COc1ccccc1C#Cc1ccc([C@H]2[C@@H](CO)N3CCCCN(S(C)(=O)=O)C[C@@H]23)cc1	-1	20	87	x	x	x	x
C[C@H]1CN([C@@H](C)CO)S(=O)(=O)c2ccc(C#Cc3ccc(F)cc3)cc2O[C@H]1CN(C)C(=O)NC1CCCCC1	-15	-37	71	x	x	x	x
C/C=C/c1ccccc1[C@@H]1[C@H](C#N)N(c2nc(CC)cs2)[C@H]1CO	-6	-7	x	x	x	x	x
C[C@H](CO)N1C[C@H](C)[C@H](CN(C)C(=O)NC2CCCCC2)OCCCC[C@H](C)Oc2ccc(NS(=O)(=O)c3ccccc3)cc2C1=O	7	-63	94*	u	38	-6	0
C[C@@H]1CCCCO[C@@H](CN(C)Cc2ccncc2)[C@@H](C)CN([C@@H](C)CO)C(=O)c2cc(NS(=O)(=O)c3cccs3)ccc2O1	4	-28	28	x	x	x	x
CO[C@@H]1CN(C)C(=O)c2ccc(NC(=O)NC(C)C)cc2OC[C@@H](C)N(Cc2ccccn2)C[C@H]1C	-4	-7	x	x	x	x	x
CN(C)CC(=O)Nc1ccc2c(c1)[C@@H]1C[C@@H](CC(=O)NCc3ccc(-c4ccccc4)cc3)O[C@@H](CO)[C@@H]1O2	-11	0	46	x	x	x	x
COc1ccc(NC(=O)Nc2ccc3c(c2)CC(=O)N([C@@H](C)CO)C[C@@H](C)[C@H](CN(C)S(=O)(=O)c2ccc(Cl)cc2)O3)cc1	-10	-42	-13	x	x	x	x
C[C@@H]1CN([C@H](C)CO)C(=O)c2c(c3ccccc3n2C)-c2ccccc2CO[C@@H]1CN(C)C(=O)Nc1ccnc(N2CCOCC2)c1	3	-33	x	x	x	x	x
C[C@@H]1CN([C@H](C)CO)S(=O)(=O)c2ccc(-c3ccncc3)cc2O[C@@H]1CN(C)C(=O)c1cccc(F)c1	2	-21	104*	89	54	9	55*
Cc1ccc(S(=O)(=O)N2CC[C@@H]3[C@@H](CO)Nc4ccc(C#Cc5ccccc5F)cc4[C@@H]32)cc1	-17	-4	102*	97*	102*	31	10
CCCC#Cc1ccc([C@@H]2[C@@H](CO)N3CCCCN(S(=O)(=O)Cc4ccccc4)C[C@H]23)cc1	57	-19	94	x	x	x	x
OC[C@@H]1Nc2ccc(-c3cccc(F)c3)cc2[C@H]2[C@@H]1CCN2Cc1ccc(F)cc1	4	-68	103*	108*	115*	26	103*
C/C=C/c1ccc([C@@H]2[C@H](CO)N3CCCCN(C(=O)Nc4ccc(OC)cc4)C[C@@H]23)cc1	4	-24	61	x	x	x	x
CC(C)NC(=O)Nc1cccc2c1O[C@@H](CN(C)S(=O)(=O)c1cccs1)[C@@H](C)CN([C@@H](C)CO)C2=O	0	2	-11	x	x	x	x
COc1ccc(NC(=O)N(C)C[C@@H]2OCCCC[C@H](C)Oc3ccc(NC(=O)c4ccccc4)cc3C(=O)N([C@H](C)CO)C[C@@H]2C)cc1	1	u	42	x	x	x	x
C[C@H](CO)N1C[C@H](C)[C@H](CN(C)C(=O)c2cccc(F)c2)Oc2cc(C#CC3CC3)ccc2S1(=O)=O	6	35	x	x	x	x	x
CC(=O)N(C)C[C@H]1Oc2cc(C#Cc3ccncc3)ccc2S(=O)(=O)N([C@@H](C)CO)C[C@@H]1C	-3	-29	-9	x	x	x	x
CCCC#Cc1ccc([C@@H]2[C@@H](C#N)N(C(=O)C3CCCCC3)[C@H]2CO)cc1	1	-45	96*	91	106*	26	53*
C[C@@H]1CCCCO[C@@H](CN(C)C(=O)Nc2ccc3c(c2)OCO3)[C@@H](C)CN([C@H](C)CO)C(=O)c2cc(NC(=O)Nc3cccc4ccccc34)ccc2O1	-3	16	21	x	x	x	x
Cc1cccc(S(=O)(=O)N(C)C[C@@H]2OCc3ccccc3-c3ccccc3C(=O)N([C@@H](C)CO)C[C@@H]2C)c1	x	-72	39	x	x	x	x
C[C@@H]1CN([C@@H](C)CO)C(=O)Cc2cc(NC(=O)Cn3cnnn3)ccc2O[C@H]1CN(C)C(=O)Nc1ccc(F)cc1	x	29	-1	x	x	x	x
C[C@H](CO)N1C[C@H](C)[C@@H](CN(C)C(=O)Cc2ccccc2)Oc2cc(C#CC3CCCC3)ccc2S1(=O)=O	-1	-25	x	x	x	x	x
SMILES	C diff growth	Pf Dd2 growth	T cruzi growth-1	T cruzi growth-2	T cruzi growth-3	NIH3T3 tox	NIH3T3 tox 2
C[C@@H]1CCCCO[C@H](CN(C)C(=O)c2ccccc2)[C@H](C)CN([C@@H](C)CO)C(=O)c2cc(NC(=O)Nc3ccc(C(F)(F)F)cc3)ccc2O1	0	-61	u	101*	112*	20	48*
CCCC#Cc1ccc([C@H]2[C@@H](C#N)N(C(=O)C3CCC3)[C@@H]2CO)cc1	-5	-33	99*	102*	100*	-25	-7
CCCN1C[C@H](C)[C@@H](OC)CN(C)C(=O)c2cc(NS(=O)(=O)c3cn(C)cn3)ccc2OC[C@H]1C	x	-2	11	x	x	x	x
CO[C@@H]1CN(C)C(=O)c2cc(NS(=O)(=O)c3cccc(F)c3)ccc2OC[C@@H](C)N(C(=O)Cc2cccnc2)C[C@@H]1C	x	-9	25	x	x	x	x
C[C@H](CO)N1C[C@H](C)[C@H](CN(C)C(=O)Nc2cccc(C(F)(F)F)c2)OCc2ccccc2-c2c(n(C)c3ccccc23)C1=O	55	-53	x	x	x	x	x
C[C@@H]1CCCCO[C@@H](CN(C)C(=O)Nc2ccccc2)[C@H](C)CN([C@@H](C)CO)C(=O)c2cc(NS(=O)(=O)c3ccccc3)ccc2O1	x	-26	x	x	x	x	x
C[C@@H]1CCCCO[C@H](CN(C)Cc2ccccc2)[C@H](C)CN([C@H](C)CO)C(=O)c2cc(NC(=O)Nc3ccc4c(c3)OCO4)ccc2O1	7	-78	98*	106*	91	12	52*
CN(C)C(=O)C[C@@H]1CC[C@@H]2[C@@H](COc3ccc(NC(=O)C4CCOCC4)cc3C(=O)N2C)O1	2	19	-57	x	x	x	x
O=C(CN1CCOCC1)N1CCCCN2[C@H](CO)[C@@H](c3ccc(-c4ccccc4)cc3)[C@H]2C1	-5	11	-9	x	x	x	x
